Our source for the Potency values is PubChem BioAssay AID686970 (National Center for Advancing Translational Sciences (NCATS), 2013).

Out of some 360,000 compounds screened, about 6,000 (1.7%) were called active. Inconclusive results (about 8%) are left out. Calls come from the whole dose curve; as a rule, active = well fitted cell-killing curve with a large enough effect; inconclusive = small, poorly fitted or top-dose-only effect, or effect the other way; inactive = flat fitted curve, though single readings scatter. What follows is part of a selection rich in actives, with near analogues and random picks from the rest. A call without a number means that no potency is given here.
Potency is the fitted concentration of half-maximal effect.

This assay in a line: qHTS for induction of synthetic lethality in tumor cells producing 2HG: qHTS for the HT-1080-NT fibrosarcoma cell line.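 Note: NT is the 2HG producing partner of a matched IDH1 knockdown line; nearly all actives have a fitted effect of over 55% in size.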 The conditions noted are these: HT-1080-NT fibrosarcoma viability, CellTiter-Glo ATP luminescence, 48 h; series mostly up to 46.1 µM. A digest of the protocol: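 Read-out is CellTiter-Glo luminescence after 10 minutes at room temperature, following 48 hours' compound treatment of HT-1080-NT cells (750 cells/well, RPMI, 5% FBS, 37 degrees C).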
For `Cc1cccc(C)c1NC(=O)C(c1ccc(C(F)(F)F)cc1)n1c(=O)c(-c2ccco2)nc2ccccc21` (centres undefined), the Potency result is “inactive”.

For `COc1cc(NC(=O)c2[nH]cnc2C(N)=O)cc(C(=O)Nc2cccc(C(F)(F)F)c2)c1`, the Potency is 18.4 µM (active).

`c1ccc2c(NC3C4CC5CC(C4)CC3C5)nc(N3CCOCC3)nc2c1` (centres undefined): the Potency was 14.6 µM (active).

For `CCCCC(O)C1=C[N+](=O)CC=C1` (centres undefined), the Potency entry is “inactive”.

For the molecule `CC1(C(=O)O)CCN1C(=O)/C=C/c1ccccc1` (centres undefined), the Potency entry is “inactive”.

Regarding `CCC(=O)N1CCCC1(C)C(=O)Nc1ccc2c(c1)CCN2C(C)=O` (centres undefined), the Potency result is “inactive”.

Turning to `Cc1cccc(C)c1-n1nnnc1C(CCc1ccccc1)N1CCN(C/C=C/c2ccccc2)CC1` (centres undefined), the Potency result is “inactive”.

Turning to `C[C@H]1CN([C@@H](C)CO)C(=O)c2cc(Br)cnc2O[C@H]1CN(C)S(=O)(=O)c1cccs1`, the Potency result was “inactive”.

`NS(=O)(=O)c1ccc(CNC(=O)c2cc(S(=O)(=O)N3CCOCC3)ccc2N2CCCC2)cc1`: the Potency result is “inactive”.

Turning to `CC1CN(C(=O)c2cccc(NS(=O)(=O)c3ccc(Br)cc3)c2)CC(C)O1` (centres undefined), the Potency result was “inactive”.

On to `Cc1cc(C)c(NC(=O)C[N+](C)(C)CC(O)COc2cccc3ccccc23)c(C)c1` (centres undefined), for which the Potency is 18.4 µM (active).

Consider `COc1cccc(NC(=O)C2(C)CCN2C(=O)CCC2CCCC2)c1` (centres undefined), for which the Potency result is “inactive”.

`CCCNC(=O)C1(C)CCCN(C(=O)c2cccc(OC(C)=O)c2C)C1` (centres undefined): the Potency result is “inactive”.

In the case of `O=C(N/N=C/c1ccccc1O)C1CCCC1`, the Potency result was “inactive”.

With `CC1(C(=O)NS(=O)(=O)c2cccc(F)c2)CCN1C(=O)Cc1ccc(Cl)cc1Cl` (centres undefined), the Potency entry was “inactive”.

Regarding `Cc1ccc(S(=O)(=O)N2C[C@]3(O)C[C@@H]4C(=O)N(c5ccccc5)C(=O)[C@@H]4C[C@]3(OC(=O)NC3CC3)C2)cc1`, the Potency result was “inactive”.

On to `Cc1cc(C)c2nc(N(CCN(C)C)C(=O)/C=C/c3cccs3)sc2c1`, for which the Potency entry is “inactive”.

Consider `Cc1nc2c(OCc3ccc(Cl)cc3)cccn2c1N(C)Cc1cccs1`, for which the Potency is 16.4 µM (active).

Take `CN1CCN(c2ccc3c(c2)OC[C@H](Cc2ccccc2)NS3(=O)=O)CC1`: the Potency result is “inactive”.

In the case of `COc1ccc(Oc2c(Cl)cnn(-c3ccccc3)c2=O)cc1`, the Potency is 18.4 µM (active).

On to `O=C(NCc1cccnc1)c1cc(C2CCCN(C(=O)C3CCCCC3)C2)on1` (centres undefined), for which the Potency entry was “inactive”.

On to `CC(=O)C[C@@H]1OC[C@H](C)N1S(=O)(=O)c1ccc(C)cc1`, for which the Potency result was “inactive”.

For the molecule `O=C(Nc1ccc(Cl)cc1)c1csc([C@H]2C[C@H](O)[C@@H](CO)O2)n1`, the Potency result was “inactive”.

On to `Cc1cc(C)n(CC(O)CN(c2ccccc2)S(=O)(=O)c2ccc3ccccc3c2)n1` (centres undefined), for which the Potency entry was “inactive”.

Consider `O=[N+]([O-])c1c(NCCO)cc(Sc2nc3ccccc3s2)c2nonc12`, for which the Potency was 5.62 µM (active).

As to `CCOc1ccc(C(CC(=O)O)NC(=O)Cc2ccccc2)cc1OC` (centres undefined), the Potency entry was “inactive”.

As to `CS(=O)(=O)/C(C#N)=C/c1cccn1S(=O)(=O)c1ccc([N+](=O)[O-])cc1`, the Potency entry was “inactive”.

With `COc1ccc(S(=O)(=O)N2CCCCCC2)cc1NC(=O)Cc1ccc(OC)c(OC)c1`, the Potency result was “inactive”.

On to `COc1ccc(NC(=O)CNC(=O)Cc2ccccc2)cc1OC`, for which the Potency result is “inactive”.

With `CC1(C)NC(=O)N(CC(=O)Nc2ccc(-c3ccccc3)cc2)C1=O`, the Potency result was “inactive”.

Consider `CC(NC(=O)c1ccccc1F)c1cccc2ccccc12` (centres undefined), for which the Potency result is “inactive”.

In the case of `Cc1ccc(S(=O)(=O)N[C@H]2CCC[C@@H]2O)cc1`, the Potency entry was “inactive”.

For `CCOC(=O)C1=CC[C@@H](c2ccccc2)N(S(=O)(=O)c2ccc(C)cc2)[C@H]1c1cccc(OC)c1`, the Potency result was “inactive”.

Turning to `CCc1nc2ccc(C(=O)N3CCN(S(=O)(=O)CC)CC3)cn2c1N(C=O)CCC(C)C`, the Potency entry was “inactive”.

`CCn1cc(CN2CCC(n3nccc3NC(=O)CCCc3ccccc3)CC2)c(C)n1`: the Potency entry is “inactive”.

Consider `C=CCSC1=C(C#N)C(c2cc(Br)c(O)c(OC)c2)CC(=O)N1` (centres undefined), for which the Potency entry was “inactive”.

As to `O=S(=O)(NCc1cccnc1)c1ccc(Br)s1`, the Potency result was “inactive”.

`COc1ccccc1-n1nnnc1SCC(=O)NC(=O)Cc1ccccc1`: the Potency result was “inactive”.

In the case of `CCNC(=O)C1(C)CCCN(C(=O)c2c(C)noc2C)C1` (centres undefined), the Potency result is “inactive”.

For the molecule `O=[N+]([O-])c1ccc(NS(=O)(=O)c2ccccc2)c(Cl)c1`, the Potency is 6.51 µM (active).

On to `CNc1cnc(-c2cc(OC)c(OC)c(OC)c2)cn1`, for which the Potency result is “inactive”.

With `O=C1c2ccccc2C(=O)N1CCC#Cc1ccc2cc(C3(O)CCCCC3)oc(=O)c2c1`, the Potency entry is “inactive”.

Consider `COc1ccc(C(=O)N2CCCCC2c2cc(C(=O)Nc3ccc(F)c(Cl)c3)no2)cc1` (centres undefined), for which the Potency entry is “inactive”.

Regarding `COC(=O)c1ccc(NCc2cc(O)ccc2O)cc1`, the Potency was 16.4 µM (active).

On to `O=C(C(=O)N1CCN(c2ccccc2)CC1)c1ccc2c(c1)OCO2`, for which the Potency result was “inactive”.

As to `Cc1ccc(NC(=S)NCCc2ccc(Cl)cc2)c(C)c1`, the Potency result was “inactive”.

Consider `COc1ccc(NS(=O)(=O)c2ccc(NC(=O)c3ccc(N(C)S(C)(=O)=O)cc3)cc2)cc1`, for which the Potency is 18.4 µM (active).

Turning to `O=C1C(=O)N(CC2COc3ccccc3O2)c2ccccc21` (centres undefined), the Potency result was “inactive”.

Take `CCCCOc1ccc(NC(=O)CSCC(=O)OCC)cc1`: the Potency result was “inactive”.

Regarding `Cc1[nH]n(C)c(=O)c1C(=O)c1c(-c2c(Cl)cccc2Cl)noc1C`, the Potency was 20.6 µM (active).

In the case of `Cc1sc2nc(-c3ccccc3F)oc(=O)c2c1C`, the Potency entry is “inactive”.

Regarding `Oc1ccccc1N1CCN(C(=S)NCc2ccccc2)CC1`, the Potency result is “inactive”.

For the molecule `O=C(COC(=O)c1ccccc1C(=O)N1CCN(c2ccccc2)CC1)NCc1ccccc1`, the Potency result is “inactive”.

`CC1(C(=O)NS(=O)(=O)c2ccccc2)CCN1C(=O)Cc1ccc(-c2ccccc2)cc1` (centres undefined): the Potency result is “inactive”.

Consider `CC1(C(=O)Nc2ccccc2Br)CCN1C(=O)CC1CC1` (centres undefined), for which the Potency entry is “inactive”.

Take `COC(=O)CCCCC1=CCC2C(=O)C=C(O)C2C1` (centres undefined): the Potency result is “inactive”.

Regarding `COc1ccc(S(=O)(=O)N[C@@H]2C=C[C@@H](CC(=O)N3CCc4ccccc4C3)O[C@@H]2CO)cc1`, the Potency entry is “inactive”.

For the molecule `Cc1ccc(OCC(=O)OC(C)CN(C)Cc2ccccc2)cc1` (centres undefined), the Potency entry was “inactive”.

As to `CCOC1=C2[C@@H](CN(S(=O)(=O)c3ccc(C)cc3)[C@H]2c2ccccc2F)[C@H]2C(=O)N(Cc3ccccc3)C(=O)[C@H]2C1`, the Potency result is “inactive”.

As to `Cc1nnnn1/C(=C\c1ccccc1)C(=O)OCC(=O)N1CC2(C)CC1CC(C)(C)C2` (centres undefined), the Potency is 23.1 µM (active).

For the molecule `COc1ccccc1Cc1c(-c2ccc(Cl)cc2)nc2ccc(Cl)cn12`, the Potency result was “inactive”.

On to `CC1CCCCN1CCCNC(=O)Cn1ncc2c([nH]c3ccccc32)c1=O` (centres undefined), for which the Potency entry was “inactive”.

In the case of `O=C(C[C@H]1C[C@@H]2c3cc(NC(=O)C4CCC4)ccc3O[C@@H]2[C@H](CO)O1)NC1CCCCC1`, the Potency result is “inactive”.

With `Cc1cccc(CN2CCC(CNC(=O)Nc3ccc(F)c(Cl)c3)CC2)c1`, the Potency is 16.4 µM (active).

As to `COc1ccc2sc(-c3ccc(S(C)(=O)=O)cc3)c(C#Cc3cncn3C)c2c1`, the Potency was 20.6 µM (active).

In the case of `COC(=O)C[C@H]1C[C@@H]2c3cc(N(C)C)ccc3O[C@@H]2[C@H](CO)O1`, the Potency result was “inactive”.

Consider `COc1ccc(CNC(=O)CCN2C(=O)c3ccccc3C2=O)cc1`, for which the Potency result was “inactive”.

In the case of `COc1ccc(Br)cc1/C=N/Nc1ccc(Cl)c(C(=O)O)c1`, the Potency entry was “inactive”.

Regarding `CCCCCc1c(Cc2ccccc2)ncn1CCc1ccccc1OC`, the Potency is 18.4 µM (active).

Turning to `CS(=O)(=O)Nc1cccc(-c2cn3ccccc3n2)c1`, the Potency entry is “inactive”.

As to `CC(=O)c1cccc(-c2cnc3c(NC=O)cc(-c4ccc(N5CCN(C)CC5)cc4)cn23)c1`, the Potency result is “inactive”.

For `CCOC(=O)N1C(=O)C[C@](Sc2ccc(C)cc2)(C(=O)OC)[C@H]1c1ccccc1`, the Potency result is “inactive”.

As to `CC(C)c1ccc2c(c1)c(SC(C)(C)C)c(CC(C)(C)C(=O)O)n2Cc1ccc(Cl)cc1`, the Potency was 13 µM (active).

`CC1Cc2[nH][nH]c(=O)c2C(C2CCCC2)O1` (centres undefined): the Potency entry is “inactive”.

On to `CCN(Cc1ccncc1)C(=S)Nc1ccccc1C`, for which the Potency entry is “inactive”.

As to `C/C(=N\NC(=O)c1ccoc1C)c1ccccc1O`, the Potency was 3.26 µM (active).

For the molecule `CC(=O)Nc1ccc(NC(=O)COC(=O)c2ccccc2C(=O)c2ccccc2)cc1`, the Potency result is “inactive”.

With `O=C(C[C@H]1CC[C@@H](NC(=O)c2ccncc2)[C@@H](CO)O1)NCC1CC1`, the Potency entry was “inactive”.

Take `O=C(Cn1c(NCCO)nc2ccccc21)c1ccc(Cl)cc1Cl`: the Potency was 20.6 µM (active).

In the case of `COc1cc(C(C)=O)ccc1OC(C)C(=O)Nc1ccc(S(=O)(=O)N2CCCC2)cc1` (centres undefined), the Potency result is “inactive”.

As for `CC(C)CCOc1ccc(C(=O)Nc2cc(S(=O)(=O)N3CCOCC3)ccc2N2CCOCC2)cc1`, the Potency result is “inactive”.

Turning to `Cn1nccc1NC(=O)Nc1ccc(OC(F)(F)F)cc1`, the Potency entry is “inactive”.

As for `COc1ccc(-c2c(C)cc3oc(=O)cc(-c4ccccc4)c3c2C)cc1OC`, the Potency entry was “inactive”.

Regarding `OC(c1ccccc1)c1nc(-c2cnc3ccccc3c2)cs1` (centres undefined), the Potency result was “inactive”.

`Cc1ccccc1-c1nc(NC(C)C)nc2cc(-c3ccccc3)sc12`: the Potency result was “inactive”.

As to `Oc1cc2c(cc1O)CN(C(=S)NCCc1ccc(Cl)cc1)CCC2`, the Potency is 31.6 µM (active).

`COc1ccc(C2=Nc3ccccc3NC(=O)C2N(C(=O)c2cc3ccccc3[nH]2)c2ccccc2)cc1` (centres undefined): the Potency result was “inactive”.

Take `Cc1nc2ccccc2c(=O)n1-c1ccc(NS(=O)(=O)c2ccc(F)cc2F)cc1`: the Potency result was “inactive”.

In the case of `Cn1c(=O)c([N+](=O)[O-])c(Oc2ccccc2)c2ccccc21`, the Potency was 18.4 µM (active).

As to `CCOC(=O)C1=C(C)c2ccccc2OC1(C)C(=O)OCC` (centres undefined), the Potency entry was “inactive”.

For the molecule `Cc1ccc([C@@H]2CC(=O)[C@@H]3CN(S(=O)(=O)c4ccc(C)cc4)[C@H](c4ccccc4F)C[C@@H]3N2S(=O)(=O)c2ccc(Cl)cc2)cc1`, the Potency result was “inactive”.

For `COc1ccccc1Cc1c(-c2ccc(Cl)cc2)nc2c3ccccc3ccn12`, the Potency result was “inactive”.

As to `Cn1nc(N)c2ncc(C(Cl)(Cl)Cl)nc21`, the Potency entry is “inactive”.

Consider `CCCCOC(=O)Nc1nccs1`, for which the Potency entry was “inactive”.
